Whole data set: some 110,000 compounds, median “z-score” near -0.1, cut for the highest 2% near 2. For the sample, the highest values were picked, then their nearest neighbours and some compounds at random. The source made the active and inactive calls.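 Rule for the calls: active = z-score in the third read window above 3 or below -3; inactive = the rest.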
The compounds below were run against Metabotropic glutamate receptor 8 (Rattus norvegicus) (UniProt P70579) (assay: rat mGluR8 modulators via GIRK flux, primary screen, cell-based, thallium flux, HTS (AID 488969)). Conditions: HEK293 rat mGluR8, GIRK (G protein-gated inwardly rectifying potassium channel) thallium flux, FluoZin2; at 10 µM; stronger effect = higher value; submaximal glutamate (EC20) added with thallium.
Metabotropic glutamate receptor 8 (Rattus norvegicus), sequence (P70579 whole entry, looked up): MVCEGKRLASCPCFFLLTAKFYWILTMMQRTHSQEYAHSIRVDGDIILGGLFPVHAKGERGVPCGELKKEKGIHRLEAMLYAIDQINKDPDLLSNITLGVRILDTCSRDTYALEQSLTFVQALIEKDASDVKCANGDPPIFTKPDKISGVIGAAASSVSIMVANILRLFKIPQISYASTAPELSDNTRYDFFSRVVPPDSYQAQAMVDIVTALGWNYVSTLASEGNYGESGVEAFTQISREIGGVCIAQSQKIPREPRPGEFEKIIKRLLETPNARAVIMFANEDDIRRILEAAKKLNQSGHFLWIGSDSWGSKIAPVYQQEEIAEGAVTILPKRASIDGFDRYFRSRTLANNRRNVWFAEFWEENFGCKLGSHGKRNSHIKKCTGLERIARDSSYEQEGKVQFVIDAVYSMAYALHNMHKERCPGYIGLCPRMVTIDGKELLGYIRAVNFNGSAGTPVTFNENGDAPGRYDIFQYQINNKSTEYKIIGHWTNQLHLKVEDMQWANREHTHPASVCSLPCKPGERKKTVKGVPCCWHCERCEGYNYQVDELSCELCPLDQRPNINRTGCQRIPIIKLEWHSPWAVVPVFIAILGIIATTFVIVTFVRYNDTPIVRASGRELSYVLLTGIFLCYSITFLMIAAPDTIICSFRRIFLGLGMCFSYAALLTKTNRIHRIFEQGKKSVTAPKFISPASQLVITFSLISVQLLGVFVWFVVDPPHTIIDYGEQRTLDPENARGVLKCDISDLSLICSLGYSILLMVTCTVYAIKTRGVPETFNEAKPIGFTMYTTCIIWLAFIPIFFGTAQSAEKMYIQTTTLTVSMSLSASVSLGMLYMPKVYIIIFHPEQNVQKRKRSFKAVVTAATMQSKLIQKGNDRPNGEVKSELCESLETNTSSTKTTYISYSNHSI
For `Cc1cc(C)cc(C(=O)NC(=S)Nc2ccc3c(c2)OCCO3)c1`, the z-score was -0.353.
`O=C(COC(=O)Cn1cnc2ccccc2c1=O)Nc1ccccc1Sc1ccc(Cl)cc1` showed a z-score of 0.148.
`CC(=O)c1cn(CC(=O)NCc2ccc3c(c2)OCO3)c2ccccc12` showed a z-score of -0.0873.
For `COc1cccc(NC(=O)CSc2nc(N)cc(N)n2)c1`, the z-score was 3.37 (active).
Compound `O=C(NNS(=O)(=O)c1ccc(Cl)cc1)c1sccc1-n1cccc1` has a z-score of 0.249.
`CCc1[nH]nc2c1C(c1ccncc1)C(C#N)=C(N)O2` (stereo not given) was tested, and the z-score was 0.499.
With `CN(C)c1ccc(C2NCC(CCl)O2)cc1` (stereo not given) the z-score was -0.159.
Work on `CCC(=O)NC(=S)Nc1ccc(Cl)cn1` yielded a z-score of 0.168.
`O=C(CSCc1cccc(Br)c1)N=Nc1c(O)[nH]c2ccccc12` showed a z-score of -0.113.
With `COc1ccccc1-n1c(SCC(=O)N2CCCCC2)nnc1-c1ccccc1O` the z-score was -0.514.
`Cc1noc(/C=C/N(C)C)c1S(=O)(=O)NC1CCCCC1` gave a z-score of -0.658.
`O=C(COC(=O)c1ccc(Br)o1)Nc1cccc(S(=O)(=O)N2CCCCCC2)c1` gave a z-score of 0.698.
`Cc1ccc(C)n1NC(=O)c1ccc(Cl)cc1Cl` showed a z-score of 0.557.
With `CCN(CC)S(=O)(=O)c1ccc(N2CCOCC2)c(NC(=O)C(=O)c2c(-c3ccccc3)cc3ccccn23)c1` the z-score was -0.54.
For `CCN1C(=O)/C(=C2/Sc3ccc(OC)cc3N2C)SC1=Nc1ccc(C(C)=O)cc1`, the z-score was -0.0997.
`CC(C)(C)NC(=O)c1cc(Cl)ccc1[N+](=O)[O-]` showed a z-score of -0.172.
`O=C(CSc1nnc(Cc2ccccc2)n1-c1ccc(F)cc1)N1CCOCC1` gave a z-score of 0.477.
For `CCOc1cc(-c2noc(-c3cccnc3)n2)ccc1OC`, the z-score was 3.79 (active).
In the case of `CCNc1ccc(S(=O)(=O)N(C)C)cc1NCC(=O)Nc1ccc(F)c(Cl)c1`, the z-score was 0.204.
Work on `O=C(NC(Nc1nc2ccccc2s1)(C(F)(F)F)C(F)(F)F)c1ccccc1` yielded a z-score of -0.124.
`CCOc1ccc(Cl)cc1CNCCNCC(C)O` (stereo not given) showed a z-score of 2.17.
`Cc1ccc(-c2nnn(CC(=O)NC3CCN(Cc4ccccc4)CC3)n2)cc1` was tested, and the z-score was 0.381.
`COc1ccc(N(C(=O)Cc2cccs2)C(C(=O)NC2CCCCC2)c2cccn2C)cc1` (stereo not given) gave a z-score of -0.0427.
In the case of `COc1ccc(C)cc1S(=O)(=O)Nc1cccc(Cl)c1Cl`, the z-score was 3.68 (active).
`O=C(CSc1nc2c(c(C(F)(F)F)n1)CCc1ccccc1-2)NCc1ccc(F)cc1` gave a z-score of 0.759.
For `CCOc1ccc(C(=O)/C=C/c2ccccc2C(F)(F)F)cc1`, the z-score was -0.354.
For `O=C(Cc1nc(=O)c2ccccc2s1)Nc1ccccc1`, the z-score was -0.368.
In the case of `CC(C)COC(=O)CNc1n[nH]c(=S)[nH]c1=O`, the z-score was 1.98.
Work on `c1ccc(COc2ccc(Nc3ncnc4nc[nH]c34)cc2)cc1` yielded a z-score of 0.0418.
`CCn1c(CCCOc2ccc(Cl)cc2Cl)nnc1SCC(=O)Nc1cccc(F)c1` showed a z-score of -0.135.
`O=c1c2oc3ccccc3c2[nH]c(=S)n1-c1ccccc1` was tested, and the z-score was 0.645.
`CCOC(=O)c1c(C)n(-c2ccc(C)cc2)c2c(CC(C)=O)c(Br)c(OC)c(O)c12` showed a z-score of -0.0818.
With `Fc1ccc(NC(=S)N/N=C/c2ccc(F)c(F)c2)c(F)c1` the z-score was 13 (active).
For `O=C1CC(c2cccs2)Sc2nc3ccccc3n21` (stereo not given), the z-score was 1.16.
For `Cc1cc2[nH]c(=O)c3ccccc3n2n1`, the z-score was 4.8 (active).
`Cc1cccc(NC2=NC(=S)N(c3ccc(C(=O)O)cc3)C23CCCCC3)c1` showed a z-score of -0.194.
For `C=CCn1c(SCC(=O)Nc2sccc2C(N)=O)nc2ccccc2c1=O`, the z-score was -0.59.
`COc1ccc(NC(=O)C23CCC(C)(C(=O)O2)C3(C)C)cc1` (stereo not given) gave a z-score of 0.0605.
Work on `O=C(OCC(=O)N1CCCCC1)c1cc(NS(=O)(=O)c2ccc(Cl)c([N+](=O)[O-])c2)ccc1O` yielded a z-score of -0.652.
Work on `O=C(O/N=C/c1ccc2c(c1)OCO2)c1ccccc1Cl` yielded a z-score of 0.0816.
Compound `Cc1cc(C)nc(Sc2ccc(/C=C(\C#N)C(=O)Nc3ccccc3)o2)n1` has a z-score of -0.125.
`CCC(C)N=CC1=C(O)CC(c2ccccc2)CC1=O` (stereo not given) gave a z-score of 2.05.
In the case of `CC1(C)C2CC=C(/C=N/NC(=O)c3ccc(Cl)cc3)C1C2` (stereo not given), the z-score was 0.355.
For `Cc1cc(-c2n[nH]c(=S)n2Cc2ccccc2)cs1`, the z-score was 0.453.
For `O=C(CC(=O)Nc1ccccn1)Nc1ccccn1`, the z-score was 4.08 (active).
With `Cc1ccsc1C(=O)OCC(=O)N1CC(=O)Nc2ccccc21` the z-score was -0.081.
Work on `Cc1cc(C)nc(SCC(=O)NCc2ccco2)n1` yielded a z-score of 0.232.
In the case of `CC1CN(C(=O)C2CCCC2)C(C)CN1C(=O)C1CCCC1` (stereo not given), the z-score was 0.888.
In the case of `COC(=O)CSc1nc2ncccc2[nH]1`, the z-score was 2.69.
`CN(C)C(C)(C)C#CCCCCC#CC(C)(C)N(C)C` gave a z-score of -0.195.
`Cc1cc(C)c2c(c1)/C(=N/NS(=O)(=O)c1ccccc1)CCC2` was tested, and the z-score was -1.09.
In the case of `O=C(CSc1nc2ccccc2n1CCc1ccccc1)NC1CCS(=O)(=O)C1` (stereo not given), the z-score was 2.39.
For `Cc1ccc(/C=C/C(=O)c2ccccc(=O)c2O)cc1C`, the z-score was 5.65 (active).
`COc1cc(CN2CCN(c3cccc(Cl)c3)CC2)cc(OC)c1OC` was tested, and the z-score was -0.348.
Compound `S=c1[nH]nc(COc2ccc(Cl)cc2)n1C1CCCCC1` has a z-score of 1.31.
Compound `Cn1c(C(=O)NCc2ccccn2)cc2c(=O)n(C)c3ccccc3c21` has a z-score of 0.138.
With `Cc1ccc(SCc2cc(-c3ccc(Cl)cc3)on2)cc1` the z-score was 0.048.
Work on `Cc1ccc(OS(=O)(=O)c2ccccc2)c(/C=N/N=C2\NC(=O)C(C)S2)c1` (stereo not given) yielded a z-score of -0.426.
For `O=C(COc1ccccc1Cl)NC(=O)NC1CCCC1`, the z-score was 0.502.
`O=C(/C=C/Nc1ccccc1)c1ccccc1` was tested, and the z-score was 0.219.
In the case of `O=C(CN1C(=O)c2ccccc2C1=O)Nc1sc2c(c1C(=O)NCC1CCCO1)CCC2` (stereo not given), the z-score was 4.33 (active).
For `CC(=O)Nc1nc(-c2ccccc2)c(-c2ccccc2)o1`, the z-score was -0.185.
Work on `O=C(NC1CCCCC1)C(c1ccc2ncccc2c1)N(Cc1ccc2c(c1)OCO2)C(=O)c1cccs1` (stereo not given) yielded a z-score of 0.00177.
`CCC1CCCCN1C(=O)CSc1nc2c([nH]c3ccccc32)c(=O)n1C` (stereo not given) gave a z-score of 0.357.
With `COc1ccc(NC(=O)C(=O)NNC(=O)c2cccs2)c(OC)c1` the z-score was 5.95 (active).
For `Cc1c(Cl)cccc1NC(=S)NNc1ncc(C(F)(F)F)cc1Cl`, the z-score was 0.506.
With `CC1CCN(c2ccc(NC(=S)NC(=O)c3ccc(-c4cccc([N+](=O)[O-])c4)o3)cc2)CC1` the z-score was -0.0494.
With `CN1C(=O)NC(c2ccccc2)C2=C1CN(Cc1ccccc1)C2=O` (stereo not given) the z-score was 7.33 (active).
For `CC1Oc2ccccc2N(CC(=O)NCCc2ccccc2)C1=O` (stereo not given), the z-score was 2.08.
Compound `Cc1cc(C)nc(N2CCCC(C(=O)NCCC3=CCCCC3)C2)n1` (stereo not given) has a z-score of 0.000737.
For `Cc1nc(SC2CCOC2=O)c2c(C)c(C)sc2n1` (stereo not given), the z-score was 4.12 (active).
Compound `O=S(=O)(c1ccccc1)n1c(C(O)c2ccccn2)cc2ccccc21` (stereo not given) has a z-score of 0.524.
Work on `CN(C)S(=O)(=O)c1cccc(C(=O)Nc2cc(Cl)cc(Cl)c2)c1` yielded a z-score of -0.468.
With `O=[N+]([O-])c1cc(F)c(N2CCCCC2)cc1N1CCOCC1` the z-score was -0.193.
Work on `Cc1noc(/C=C/N(C)C)c1S(=O)(=O)N(C)CC(=O)NC1CCCCC1` yielded a z-score of 2.18.
With `CNc1ccc(Br)cc(C(=O)/C=C/c2cccc(OC)c2)c1=O` the z-score was -0.351.
`Cc1ccc(F)cc1NC(=O)Cc1nn(C)c(=O)c2ccccc12` was tested, and the z-score was -0.0938.
With `COc1ccccc1N1C(N)=NC(N)=NC1(C)C` the z-score was -0.0746.
`Cc1cc(C)c2nc(SCC(=O)N3CC(=O)Nc4ccccc43)c(C#N)cc2c1` showed a z-score of -0.188.
Work on `Cc1nc(NC(=O)c2ccccc2)sc1-c1csc(NCc2ccco2)n1` yielded a z-score of 0.00275.
`Fc1ccc(C(c2nnnn2Cc2cccs2)N2CCN(C3CCCC3)CC2)cc1` (stereo not given) showed a z-score of 1.73.
Work on `CCCCn1c(SCC(=O)Nc2cc(C)on2)nc2ccccc2c1=O` yielded a z-score of -1.45.
`O=c1[nH]c(CN2CCN(c3ccccc3)CC2)nc2ccccc12` showed a z-score of 0.214.
In the case of `CCCN1C(=O)/C(=C/c2ccc(N3CCCC3)c(C)c2)NC1=S`, the z-score was 11 (active).
`CCCOc1ccc(C(=O)N2CCCC2)cc1OC` was tested, and the z-score was -0.411.
`C=CCn1c(SCC)nc(O)cc1=O` gave a z-score of -0.0583.
Compound `COc1ccc(/C=N/n2c(=O)[nH]c3c([nH]c4ccc(C)cc43)c2=O)cc1CN1CCOCC1` has a z-score of -0.0345.
`S=c1nc(-c2ccccc2)oc2c1CCCC2` was tested, and the z-score was -0.0866.
Compound `CC(C)C(=O)Nc1ccc(C(=O)N2CCN(C(=O)c3ccco3)CC2)cc1` has a z-score of 0.196.
Work on `O=C1c2ccccc2-c2cccc(NS(=O)(=O)c3ccc(C(F)(F)F)cc3)c21` yielded a z-score of 2.66.
`Cc1cccc(-c2nc(=S)c3c(n2Cc2ccco2)CCCC3)c1` showed a z-score of 0.581.
`COCCSc1nnc(NC(=O)Cc2cccs2)s1` showed a z-score of 0.124.
`O=S(=O)(Nc1ccc(N2CCCCC2)cc1)c1cccs1` showed a z-score of -0.488.
For `CN1CCN(C(=O)c2cc(-c3ccccc3)on2)CC1`, the z-score was 0.0853.
Work on `O=C(N/N=C\CCc1ccccc1)c1ccco1` yielded a z-score of 0.322.
Compound `O=C(Nc1cccc(C(=O)N2CCCC2)c1)c1ccccc1Cl` has a z-score of -0.0275.
Compound `O=C(C1CCCN(Cc2ccccc2)C1)N1CCCCC1` (stereo not given) has a z-score of 0.122.
In the case of `COc1cccc(/C=C/C(=O)Oc2ccc(C(=O)c3ccc(F)cc3)cc2)c1`, the z-score was -2.23.
Work on `COc1nc(NCc2ccco2)nc(NC2CCCCC2)n1` yielded a z-score of -0.224.
For `CC12CN(C(=O)c3ccccc3)C3(C#N)CC1CCC23C` (stereo not given), the z-score was 0.729.
Compound `CC(=O)NNc1nc(-c2ccc(NC(C)=O)cc2)cs1` has a z-score of -0.0151.
For `CCc1ccc(C(C(=O)NCc2ccc(OC)cc2)N(CCOC)C(=O)Cc2cccs2)cc1` (stereo not given), the z-score was -0.37.
In the case of `COc1ccc(Cn2c(O)c(C=Nc3ccc(OC)cc3)c3ccccc3c2=O)cc1`, the z-score was -0.178.
In the case of `COC(=O)c1cccc(CSc2nc3ccccc3[nH]2)c1`, the z-score was 0.475.
Work on `CCOC(=O)c1c(NC(=S)Nc2ccc(OC)cc2)sc2c1CCC2` yielded a z-score of 0.905.
`Cc1nn(C)c(C)c1CN(C)C(=O)c1nn2c(c1Br)NC(c1cccs1)CC2C(F)(F)F` (stereo not given) gave a z-score of 2.24.
For `CCOC(=O)CSc1nnc2cc(C)c3ccccc3n12`, the z-score was -1.09.
Work on `CC(=O)Nc1ccc(Oc2cc(C#N)c(C#N)cc2N2CCCCCC2)cc1` yielded a z-score of 1.3.
In the case of `Fc1ccc(NC(=S)NN=C2CCCCCC2)cc1`, the z-score was 12 (active).
For `O=C(Nc1nnc(-c2ccc3c(c2)OCCO3)o1)c1ccc(Cc2ccccc2)cc1`, the z-score was -0.048.
Work on `CCN(C(=O)CSc1nc2cc(C(F)(F)F)ccc2n1Cc1ccccc1)C1CCS(=O)(=O)C1` (stereo not given) yielded a z-score of -0.724.
`CC(C)CNC(=S)N1CCN(C(c2ccccc2)c2ccccc2)CC1` was tested, and the z-score was -0.358.
`CCOc1ccc(-c2nnc(NC(=O)CCCOc3cccc(C)c3)o2)cc1` was tested, and the z-score was 3.62 (active).
Compound `CCCCNC(=O)C(=O)N/N=C/c1cccc(Br)c1` has a z-score of 0.475.
In the case of `CN(C)c1nc(Oc2ccc(N)cc2)nc(N(C)C)n1`, the z-score was 0.322.
